Data published in the supplement of paper PMC13380429.
Structures can show the parent of a compound that is named as a salt.

System: Vero E6 infected with SARS-CoV-2
Test: inhibition of SARS-CoV-2 cytopathic effect; higher = more antiviral protection, active = above 15
Conditions: 48 h

Measured: inhibition of SARS-CoV-2 cytopathic effect

CCOCc1cc(OC)c(-c2ccc(C[C@H](NC(=O)c3c(F)cccc3F)C(=O)O)cc2)c(OC)c1 [firategrast]
inactive: 1 nM 2.19% | 8.33 nM -0.43% | 100 nM 0.01% | 833.33 nM -0.69% | 10000 nM -2.41%

C[C@@H](O[C@H]1OCCN(Cc2n[nH]c(=O)[nH]2)[C@H]1c1ccc(F)cc1)c1cc(C(F)(F)F)cc(C(F)(F)F)c1 [aprepitant]
inactive: 1 nM -2.6% | 8.33 nM -2.93% | 100 nM -3.21% | 833.33 nM -4.32% | 10000 nM -6.5%

CCN1CCN(Cc2ccc(C(=O)Nc3ccc(C)c(Oc4ccc5c(c4)CC(=O)N5)c3)cc2C(F)(F)F)CC1
active: 10000 nM 56%
inactive: 1 nM -1.15% | 8.33 nM -1.24% | 100 nM 1.47% | 833.33 nM 3.18%

C[C@@H]1O[C@@H]1P(=O)(O)O
inactive: 1 nM 0.82% | 8.33 nM -0.13% | 100 nM -0.02% | 833.33 nM 0.37% | 10000 nM 0.09%

COc1cccc2c1C(=O)c1c(O)c3c(c(O)c1C2=O)C[C@@](O)(C(=O)CO)C[C@@H]3O[C@H]1C[C@H](N)[C@@H](O)[C@H](C)O1 [Epirubicin Hydrochloride]
inactive: 1 nM 1.23% | 8.33 nM 1.09% | 100 nM 0.605% | 833.33 nM 1.46% | 10000 nM -4.63%

O=C(/C=C/c1ccc(CN(CCO)CCc2c[nH]c3ccccc23)cc1)NO [dacinostat]
inactive: 1 nM -2.47% | 8.33 nM -2.54% | 100 nM -6.55% | 833.33 nM -21.1% | 10000 nM -23.2%

COC[C@@H](c1ccc(C(F)(F)F)cc1)N1CCN(C2(C)CCN(C(=O)c3c(C)ncnc3C)CC2)C[C@@H]1C [vicriviroc]
inactive: 1 nM -0.96% | 8.33 nM -0.11% | 100 nM -0.52% | 833.33 nM 0.02% | 10000 nM -0.9%

CC(C)(C)NC(=O)[C@@H](c1cccnc1)N(C(=O)c1ccco1)c1ccc(C(C)(C)C)cc1
inactive: 1 nM -0.21% | 8.33 nM 1.78% | 100 nM 0.92% | 833.33 nM -2.61% | 10000 nM -3.73%

CNCCn1c(=O)c2cc(OC)c(OC)cc2c2cnc3cc4c(cc3c21)OCO4
inactive: 1 nM 3.31% | 8.33 nM 1.57% | 100 nM -1.27% | 833.33 nM -9.93% | 10000 nM -15.7%

C[C@H]1O[C@H](O[C@H]2[C@H](O)[C@@H](O)[C@@H](O[C@H]3[C@H](O)[C@@H](O)C(O)O[C@@H]3CO)O[C@@H]2CO)[C@H](O)[C@@H](O)[C@@H]1N[C@H]1C=C(CO)[C@@H](O)[C@H](O)[C@H]1O (stereo not given in full) [acarbose]
inactive: 1 nM 0.51% | 8.33 nM 1.35% | 100 nM -0.08% | 833.33 nM -0.03% | 10000 nM -0.32%

Cc1cc(-c2ncc(CC(=O)Nc3ccc(-c4cnccn4)cn3)cc2C)ccn1
inactive: 1 nM -0.34% | 8.33 nM -0.01% | 100 nM -1.16% | 833.33 nM 1.44% | 10000 nM 2.89%

Clc1cccc(C(c2ccc3[nH]cnc3c2)n2ccnc2)c1 (stereo not given) [liarozole]
inactive: 1 nM 0.27% | 8.33 nM 3.78% | 100 nM 1.18% | 833.33 nM 1.7% | 10000 nM 1.64%

NC(=O)c1ccc(F)c2c1C[C@@H](N(C1CCC1)C1CCC1)CO2 [robalzotan]
inactive: 1 nM -1.71% | 8.33 nM 2.76% | 100 nM 1.8% | 833.33 nM 0.98% | 10000 nM 3.7%

CC(C)(Oc1ccc(C(=O)c2ccc(Cl)cc2)cc1)C(=O)O [fenofibric-acid]
inactive: 1 nM 0.66% | 8.33 nM -0.84% | 100 nM 0.44% | 833.33 nM 1.29% | 10000 nM -0.37%

C[C@H]1NC(=O)NC1=O [5-methylhydantoin-(D)]
inactive: 1 nM -0.22% | 8.33 nM -0.75% | 100 nM -0.63% | 833.33 nM -6.83% | 10000 nM 0.71%

CCCCCOc1ccc(-c2cc(-c3ccc(C(=O)N[C@H]4C[C@@H](O)[C@@H](O)NC(=O)[C@@H]5[C@@H](O)[C@@H](C)CN5C(=O)[C@H]([C@H](O)CC(N)=O)NC(=O)[C@H]([C@H](O)[C@@H](O)c5ccc(O)c(OS(=O)(=O)O)c5)NC(=O)[C@@H]5C[C@@H](O)CN5C(=O)[C@H]([C@@H](C)O)NC4=O)cc3)no2)cc1 [micafungin]
inactive: 1 nM -6.42% | 8.33 nM -5.65% | 100 nM -5.9% | 833.33 nM -3.13% | 10000 nM 4.81%

O=c1[nH]cnc2c1cnn2[C@@H]1O[C@H](CO)[C@@H](O)[C@H]1O [allopurinol-riboside]
inactive: 1 nM 0.99% | 8.33 nM 0.92% | 100 nM 2.88% | 833.33 nM 0.52% | 10000 nM 1.75%

Clc1ccc(C(Cn2ccnc2)OCc2ccc(Sc3ccccc3)cc2)c(Cl)c1 (stereo not given) [fenticonazole]
inactive: 1 nM -3.37% | 8.33 nM 3.19% | 100 nM 0.76% | 833.33 nM 0.19% | 10000 nM 2.21%

Clc1ccc(COC(Cn2ccnc2)c2ccc(Cl)cc2Cl)c(Cl)c1 (stereo not given) [miconazole]
inactive: 1 nM -1.92% | 8.33 nM 0.22% | 100 nM -0.38% | 833.33 nM 0.7% | 10000 nM -4.16%

Cc1cccc(-c2[nH]c(CNc3ccccc3F)nc2-c2ccc3ncnn3c2)n1
inactive: 1 nM 0.31% | 8.33 nM 3.47% | 100 nM 1.38% | 833.33 nM 1.08% | 10000 nM 2.46%

CCC[C@H]1C(=O)N2C(N(C)C)=Nc3ccc(C)cc3N2C1=O [azapropazone]
inactive: 1 nM -0.8% | 8.33 nM -0.4% | 100 nM -0.47% | 833.33 nM -0.49% | 10000 nM -3.61%

O=c1[nH]ccc2cc(OC3CCNCC3)ccc12
inactive: 1 nM 1.91% | 8.33 nM 0.89% | 100 nM -0.08% | 833.33 nM -3.34% | 10000 nM -7.36%

CC1CS(=O)(=O)CCN1/N=C/c1ccc([N+](=O)[O-])o1 (stereo not given) [nifurtimox]
inactive: 1 nM -0.09% | 8.33 nM 0.8% | 100 nM -1.28% | 833.33 nM 2.01% | 10000 nM 1.23%
